# Paper PMC7862700, “An all-to-all approach to the identification of sequence-specific readers for epigenetic DNA modifications on cytosine”
# Tests used:
# Assay in all cases: DAPPL (digital affinity profiling via proximity ligation, sequencing); 10 mM Tris-HCl pH 7.5, 50 mM NaCl, 1 mM DTT, 4% glycerol, room temperature, 30 min; GST-TFs on glutathione beads, 16-mer random dsDNA library, 0.1% formaldehyde crosslink after washing; high values mean tight binding
# FLI1 = biological target: T1, FLI1 (Homo sapiens, UniProt Q01543 1-452); settings: protein: recombinant; tags: N-terminal GST; dsDNA, one strand shown
# T1 sequence: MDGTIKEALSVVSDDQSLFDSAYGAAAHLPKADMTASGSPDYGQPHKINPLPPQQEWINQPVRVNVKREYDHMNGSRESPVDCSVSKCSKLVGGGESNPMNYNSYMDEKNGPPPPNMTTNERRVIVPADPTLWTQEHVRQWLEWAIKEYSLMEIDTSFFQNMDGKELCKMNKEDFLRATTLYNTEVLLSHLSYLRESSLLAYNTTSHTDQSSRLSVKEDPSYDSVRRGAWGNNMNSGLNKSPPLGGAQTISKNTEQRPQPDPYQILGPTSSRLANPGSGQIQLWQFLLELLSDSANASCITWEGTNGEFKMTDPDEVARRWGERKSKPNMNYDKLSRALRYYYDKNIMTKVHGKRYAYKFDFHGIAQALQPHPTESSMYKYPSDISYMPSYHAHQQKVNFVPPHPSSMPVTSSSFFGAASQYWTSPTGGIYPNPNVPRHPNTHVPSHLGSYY
# Summary of the method: (§1)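 Binding signal is given per hexamer as its read frequency for a factor divided by its frequency in the tag-only sample. GST-fused human transcription factors were expressed in yeast, captured on glutathione beads, barcoded with DNA and pooled with that sample, then incubated with 200 nmole of a 16-mer random double-stranded DNA library in Tris/NaCl/DTT/glycerol buffer for 30 min at room temperature. The pools were then washed, crosslinked, proximity-ligated, amplified by PCR and sequenced on an Illumina NextSeq500.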
# ELK1 = biological target: T2, ELK1 (Homo sapiens, UniProt P19419 1-428); settings: protein: recombinant; tags: N-terminal GST; dsDNA, one strand shown
# T2 sequence: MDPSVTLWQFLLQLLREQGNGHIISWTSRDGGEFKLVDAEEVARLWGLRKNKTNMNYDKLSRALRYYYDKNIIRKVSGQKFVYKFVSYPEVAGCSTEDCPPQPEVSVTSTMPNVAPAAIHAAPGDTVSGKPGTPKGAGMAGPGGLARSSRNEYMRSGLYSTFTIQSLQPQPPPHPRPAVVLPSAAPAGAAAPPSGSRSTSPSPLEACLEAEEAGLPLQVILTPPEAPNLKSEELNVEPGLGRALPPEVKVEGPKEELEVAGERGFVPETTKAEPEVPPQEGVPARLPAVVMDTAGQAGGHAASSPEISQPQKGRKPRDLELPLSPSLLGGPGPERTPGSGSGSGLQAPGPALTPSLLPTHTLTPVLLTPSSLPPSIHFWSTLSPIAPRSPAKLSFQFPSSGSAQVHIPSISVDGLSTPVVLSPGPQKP
# Summary of the method: as §1
# GABPA = biological target: T3, GABPA (Homo sapiens, UniProt Q06546 1-454); settings: protein: recombinant; tags: N-terminal GST; dsDNA, one strand shown
# T3 sequence: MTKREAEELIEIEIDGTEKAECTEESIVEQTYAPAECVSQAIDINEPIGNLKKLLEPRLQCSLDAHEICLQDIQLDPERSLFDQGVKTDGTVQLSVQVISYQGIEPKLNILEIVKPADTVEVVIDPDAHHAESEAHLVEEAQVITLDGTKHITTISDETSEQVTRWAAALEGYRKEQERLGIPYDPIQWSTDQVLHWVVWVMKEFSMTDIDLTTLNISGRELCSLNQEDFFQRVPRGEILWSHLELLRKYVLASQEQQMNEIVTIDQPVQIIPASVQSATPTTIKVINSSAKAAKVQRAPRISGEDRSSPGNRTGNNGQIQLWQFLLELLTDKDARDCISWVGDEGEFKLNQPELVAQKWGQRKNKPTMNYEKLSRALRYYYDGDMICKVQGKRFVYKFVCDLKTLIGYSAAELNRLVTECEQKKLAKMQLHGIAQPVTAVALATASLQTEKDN
# Summary of the method: as §1
# ERG = biological target: T4, ERG (Homo sapiens, UniProt P11308 1-479); settings: protein: recombinant; tags: N-terminal GST; dsDNA, one strand shown
# T4 sequence: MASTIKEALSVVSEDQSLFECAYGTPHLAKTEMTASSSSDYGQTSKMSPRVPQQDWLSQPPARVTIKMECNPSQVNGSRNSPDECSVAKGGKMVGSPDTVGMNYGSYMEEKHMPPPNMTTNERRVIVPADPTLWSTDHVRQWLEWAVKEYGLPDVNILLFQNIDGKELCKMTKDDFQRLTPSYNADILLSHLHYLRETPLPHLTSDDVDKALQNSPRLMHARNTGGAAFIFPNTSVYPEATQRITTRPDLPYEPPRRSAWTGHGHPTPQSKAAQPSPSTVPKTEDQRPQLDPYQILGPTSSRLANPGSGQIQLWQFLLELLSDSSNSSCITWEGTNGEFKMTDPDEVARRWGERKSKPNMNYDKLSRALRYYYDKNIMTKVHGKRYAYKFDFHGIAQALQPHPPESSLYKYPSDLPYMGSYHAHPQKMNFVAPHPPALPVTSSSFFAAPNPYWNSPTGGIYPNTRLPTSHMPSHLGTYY
# Summary of the method: as §1
# ELF1 = ELF1 (Homo sapiens, UniProt P32519 1-619); settings: protein: recombinant; tags: N-terminal GST; dsDNA, one strand shown
# Summary of the method: as §1
# EHF = biological target: T5, EHF (Homo sapiens, UniProt Q9NZC4 1-300); settings: protein: recombinant; tags: N-terminal GST; dsDNA, one strand shown
# T5 sequence: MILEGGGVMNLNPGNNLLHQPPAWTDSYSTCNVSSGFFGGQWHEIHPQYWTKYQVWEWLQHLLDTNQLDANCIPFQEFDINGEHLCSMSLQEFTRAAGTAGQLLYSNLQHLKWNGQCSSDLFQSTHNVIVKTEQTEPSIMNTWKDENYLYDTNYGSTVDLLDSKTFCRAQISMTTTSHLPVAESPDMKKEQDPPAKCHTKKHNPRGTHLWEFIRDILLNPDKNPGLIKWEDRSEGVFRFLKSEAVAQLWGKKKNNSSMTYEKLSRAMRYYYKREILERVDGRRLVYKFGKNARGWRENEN
# Summary of the method: as §1
# SPI1 = SPI1 (Homo sapiens, UniProt P17947 1-270); settings: protein: recombinant; tags: N-terminal GST; dsDNA, one strand shown
# Summary of the method: as §1
# SPIB = SPIB (Homo sapiens, UniProt Q01892 1-262); settings: protein: recombinant; tags: N-terminal GST; dsDNA, one strand shown
# Summary of the method: as §1
# ELK3 = biological target: T6, ELK3 (Homo sapiens, UniProt P41970 1-407); settings: protein: recombinant; tags: N-terminal GST; dsDNA, one strand shown
# T6 sequence: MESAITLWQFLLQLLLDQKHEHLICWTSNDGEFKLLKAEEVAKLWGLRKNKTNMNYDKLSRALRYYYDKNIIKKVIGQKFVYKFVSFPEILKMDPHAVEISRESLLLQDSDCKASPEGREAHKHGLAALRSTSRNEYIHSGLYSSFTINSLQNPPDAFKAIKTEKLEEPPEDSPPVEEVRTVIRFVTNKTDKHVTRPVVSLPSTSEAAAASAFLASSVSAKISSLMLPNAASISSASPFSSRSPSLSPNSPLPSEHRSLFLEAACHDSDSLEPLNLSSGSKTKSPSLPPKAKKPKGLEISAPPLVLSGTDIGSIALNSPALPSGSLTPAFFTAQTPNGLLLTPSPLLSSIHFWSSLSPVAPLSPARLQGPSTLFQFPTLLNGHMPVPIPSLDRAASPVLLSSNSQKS
# Summary of the method: as §1
# FEV = biological target: T7, FEV (Homo sapiens, UniProt Q99581 1-238); settings: protein: recombinant; tags: N-terminal GST; dsDNA, one strand shown
# T7 sequence: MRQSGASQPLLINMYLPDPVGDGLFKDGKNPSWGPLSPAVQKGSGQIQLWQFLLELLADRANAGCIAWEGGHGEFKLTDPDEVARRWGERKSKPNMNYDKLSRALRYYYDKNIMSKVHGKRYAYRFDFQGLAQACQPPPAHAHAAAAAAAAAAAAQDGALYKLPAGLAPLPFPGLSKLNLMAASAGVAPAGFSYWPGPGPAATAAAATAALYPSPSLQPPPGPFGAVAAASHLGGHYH
# Summary of the method: as §1
# ETV5 = ETV5 (Homo sapiens, UniProt P41161 1-510); settings: protein: recombinant; tags: N-terminal GST; dsDNA, one strand shown
# Summary of the method: as §1
# HSF1 = HSF1 (Homo sapiens, UniProt Q00613 1-529); settings: protein: recombinant; tags: N-terminal GST; chain copies: 3; dsDNA, one strand shown
# Summary of the method: as §1
# SPIC = biological target: T8, SPIC (Homo sapiens, UniProt Q8N5J4 1-248); settings: protein: recombinant; tags: N-terminal GST; dsDNA, one strand shown
# T8 sequence: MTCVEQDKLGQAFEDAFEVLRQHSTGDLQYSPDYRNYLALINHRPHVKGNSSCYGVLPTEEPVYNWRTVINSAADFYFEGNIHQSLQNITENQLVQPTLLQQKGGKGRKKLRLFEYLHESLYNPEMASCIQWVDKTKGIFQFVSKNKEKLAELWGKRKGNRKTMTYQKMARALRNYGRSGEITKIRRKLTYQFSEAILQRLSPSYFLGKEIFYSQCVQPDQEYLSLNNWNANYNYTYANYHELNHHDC
# Summary of the method: as §1
# ELF4 = ELF4 (Homo sapiens, UniProt Q99607 1-663); settings: protein: recombinant; tags: N-terminal GST; dsDNA, one strand shown
# Summary of the method: as §1
# ELK4 = biological target: T9, ELK4 (Homo sapiens, UniProt P28324-2 1-405); settings: protein: recombinant; tags: N-terminal GST; dsDNA, one strand shown
# T9 sequence: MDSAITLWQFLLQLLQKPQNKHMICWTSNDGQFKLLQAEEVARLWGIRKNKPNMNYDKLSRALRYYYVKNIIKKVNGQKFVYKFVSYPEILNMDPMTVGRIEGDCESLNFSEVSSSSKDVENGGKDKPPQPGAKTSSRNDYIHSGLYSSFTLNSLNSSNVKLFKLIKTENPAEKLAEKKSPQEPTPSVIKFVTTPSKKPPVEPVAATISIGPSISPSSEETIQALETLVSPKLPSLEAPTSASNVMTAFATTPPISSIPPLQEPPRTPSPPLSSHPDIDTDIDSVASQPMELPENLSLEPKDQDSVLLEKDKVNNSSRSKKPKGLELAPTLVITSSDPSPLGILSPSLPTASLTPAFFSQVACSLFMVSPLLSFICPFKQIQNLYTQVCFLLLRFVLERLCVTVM
# Summary of the method: as §1
# ETV2 = biological target: T10, ETV2 (Homo sapiens, UniProt O00321 1-342); settings: protein: recombinant; tags: N-terminal GST; dsDNA, one strand shown
# T10 sequence: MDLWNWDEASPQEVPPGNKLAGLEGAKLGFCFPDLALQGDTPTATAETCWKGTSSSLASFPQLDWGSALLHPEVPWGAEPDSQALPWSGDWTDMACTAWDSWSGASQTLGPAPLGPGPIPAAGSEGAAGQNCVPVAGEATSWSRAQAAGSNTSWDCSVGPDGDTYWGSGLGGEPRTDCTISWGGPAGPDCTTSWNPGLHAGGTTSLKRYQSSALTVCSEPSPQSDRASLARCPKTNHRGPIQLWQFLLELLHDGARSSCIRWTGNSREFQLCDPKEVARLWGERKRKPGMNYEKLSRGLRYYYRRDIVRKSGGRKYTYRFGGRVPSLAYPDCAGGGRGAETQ
# Summary of the method: as §1
# ELF3 = biological target: T11, ELF3 (Homo sapiens, UniProt P78545 1-371); settings: protein: recombinant; tags: N-terminal GST; dsDNA, one strand shown
# T11 sequence: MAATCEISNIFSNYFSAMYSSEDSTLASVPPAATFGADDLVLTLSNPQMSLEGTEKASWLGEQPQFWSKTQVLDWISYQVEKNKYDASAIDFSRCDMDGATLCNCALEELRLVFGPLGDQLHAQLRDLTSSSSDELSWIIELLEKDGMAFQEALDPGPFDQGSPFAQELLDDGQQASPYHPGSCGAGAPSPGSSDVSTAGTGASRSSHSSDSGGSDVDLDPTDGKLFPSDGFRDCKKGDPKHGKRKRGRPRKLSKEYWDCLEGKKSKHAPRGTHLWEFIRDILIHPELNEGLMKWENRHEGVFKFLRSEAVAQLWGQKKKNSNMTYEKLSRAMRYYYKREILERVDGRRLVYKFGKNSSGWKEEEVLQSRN
# Summary of the method: as §1
# CRX = CRX (Homo sapiens, UniProt O43186 1-299); settings: protein: recombinant; tags: N-terminal GST; dsDNA, one strand shown
# Summary of the method: as §1
# ETV1 = ETV1 (Homo sapiens, UniProt P50549 1-477); settings: protein: recombinant; tags: N-terminal GST; dsDNA, one strand shown
# Summary of the method: as §1
# Sequence of SPIB (Q01892 whole entry): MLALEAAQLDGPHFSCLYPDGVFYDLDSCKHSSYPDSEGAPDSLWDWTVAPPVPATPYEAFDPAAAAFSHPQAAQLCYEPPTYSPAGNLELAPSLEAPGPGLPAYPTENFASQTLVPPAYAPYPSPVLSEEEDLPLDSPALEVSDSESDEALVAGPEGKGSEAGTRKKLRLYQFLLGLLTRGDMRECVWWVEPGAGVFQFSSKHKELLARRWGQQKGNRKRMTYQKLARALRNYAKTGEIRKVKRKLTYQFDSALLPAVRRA
# Sequence of ELF1 (P32519 whole entry): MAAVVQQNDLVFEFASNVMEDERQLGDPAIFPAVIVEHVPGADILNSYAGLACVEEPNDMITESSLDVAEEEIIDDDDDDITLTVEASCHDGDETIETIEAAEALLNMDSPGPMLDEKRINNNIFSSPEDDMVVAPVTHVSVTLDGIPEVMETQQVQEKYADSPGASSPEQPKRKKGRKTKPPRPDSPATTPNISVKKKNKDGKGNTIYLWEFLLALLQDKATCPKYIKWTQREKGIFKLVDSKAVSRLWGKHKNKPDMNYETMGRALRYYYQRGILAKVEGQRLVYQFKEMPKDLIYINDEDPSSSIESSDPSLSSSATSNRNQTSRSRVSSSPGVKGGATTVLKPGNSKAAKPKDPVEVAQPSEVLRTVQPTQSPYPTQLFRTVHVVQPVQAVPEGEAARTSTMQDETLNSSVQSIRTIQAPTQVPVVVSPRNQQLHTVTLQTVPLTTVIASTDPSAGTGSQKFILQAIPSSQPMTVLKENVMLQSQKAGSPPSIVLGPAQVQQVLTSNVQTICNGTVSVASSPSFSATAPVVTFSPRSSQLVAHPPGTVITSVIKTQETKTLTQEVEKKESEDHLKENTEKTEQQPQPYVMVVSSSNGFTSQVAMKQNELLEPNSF
# Sequence of HSF1 (Q00613 whole entry): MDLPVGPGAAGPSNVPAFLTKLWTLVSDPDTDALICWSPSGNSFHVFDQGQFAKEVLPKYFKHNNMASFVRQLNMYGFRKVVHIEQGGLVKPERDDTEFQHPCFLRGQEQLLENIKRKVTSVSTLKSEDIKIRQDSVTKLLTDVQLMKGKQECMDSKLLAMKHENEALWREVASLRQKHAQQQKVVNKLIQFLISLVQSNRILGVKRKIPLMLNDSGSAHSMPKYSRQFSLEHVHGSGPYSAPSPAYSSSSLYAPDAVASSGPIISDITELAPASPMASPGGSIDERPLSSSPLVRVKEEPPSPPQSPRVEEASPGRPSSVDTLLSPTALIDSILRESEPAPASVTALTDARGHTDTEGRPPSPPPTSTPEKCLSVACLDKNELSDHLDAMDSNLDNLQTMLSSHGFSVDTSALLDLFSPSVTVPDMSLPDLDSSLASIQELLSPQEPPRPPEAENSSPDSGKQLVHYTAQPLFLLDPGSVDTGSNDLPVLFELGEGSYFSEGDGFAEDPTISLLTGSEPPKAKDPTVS
# Sequence of ETV5 (P41161 whole entry): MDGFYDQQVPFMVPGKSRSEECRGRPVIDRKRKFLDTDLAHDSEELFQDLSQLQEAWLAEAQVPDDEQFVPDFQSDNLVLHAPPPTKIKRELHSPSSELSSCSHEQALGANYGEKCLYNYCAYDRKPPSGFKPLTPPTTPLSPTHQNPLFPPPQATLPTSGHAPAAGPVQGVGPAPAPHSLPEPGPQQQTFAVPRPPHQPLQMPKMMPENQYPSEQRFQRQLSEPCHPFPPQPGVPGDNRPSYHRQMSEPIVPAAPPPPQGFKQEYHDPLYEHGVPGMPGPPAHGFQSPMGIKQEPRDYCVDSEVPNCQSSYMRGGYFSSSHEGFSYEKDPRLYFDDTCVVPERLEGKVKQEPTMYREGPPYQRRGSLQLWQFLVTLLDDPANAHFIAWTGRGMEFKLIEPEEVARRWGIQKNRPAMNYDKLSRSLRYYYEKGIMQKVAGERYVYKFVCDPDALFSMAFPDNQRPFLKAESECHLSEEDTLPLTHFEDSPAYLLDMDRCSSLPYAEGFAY
# Sequence of CRX (O43186 whole entry): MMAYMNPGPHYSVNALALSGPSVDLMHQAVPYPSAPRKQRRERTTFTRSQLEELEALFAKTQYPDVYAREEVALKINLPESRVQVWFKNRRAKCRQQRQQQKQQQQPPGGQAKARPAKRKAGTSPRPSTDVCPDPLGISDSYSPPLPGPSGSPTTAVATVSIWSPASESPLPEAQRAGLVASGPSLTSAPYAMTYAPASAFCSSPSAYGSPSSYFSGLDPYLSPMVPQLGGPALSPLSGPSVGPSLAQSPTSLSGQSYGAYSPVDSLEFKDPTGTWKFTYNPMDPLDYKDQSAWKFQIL
# Sequence of ELF4 (Q99607 whole entry): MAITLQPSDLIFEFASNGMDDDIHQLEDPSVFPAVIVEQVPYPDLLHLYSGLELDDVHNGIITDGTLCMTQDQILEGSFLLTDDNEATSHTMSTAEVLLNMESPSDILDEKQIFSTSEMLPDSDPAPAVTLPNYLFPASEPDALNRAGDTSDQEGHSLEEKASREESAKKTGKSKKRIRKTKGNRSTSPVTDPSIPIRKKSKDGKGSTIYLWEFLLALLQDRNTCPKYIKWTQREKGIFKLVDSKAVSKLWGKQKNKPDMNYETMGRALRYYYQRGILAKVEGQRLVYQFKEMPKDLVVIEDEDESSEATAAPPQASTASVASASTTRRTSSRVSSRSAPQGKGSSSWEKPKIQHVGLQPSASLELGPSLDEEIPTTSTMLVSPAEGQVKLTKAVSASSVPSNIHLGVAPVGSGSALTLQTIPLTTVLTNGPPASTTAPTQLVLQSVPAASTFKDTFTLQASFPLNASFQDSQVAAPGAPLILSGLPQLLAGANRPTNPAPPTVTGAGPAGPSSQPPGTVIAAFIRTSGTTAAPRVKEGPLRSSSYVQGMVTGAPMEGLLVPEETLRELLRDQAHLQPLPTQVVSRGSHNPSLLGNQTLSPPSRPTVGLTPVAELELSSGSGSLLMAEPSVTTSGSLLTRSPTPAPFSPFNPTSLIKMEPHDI
# Sequence of ETV1 (P50549 whole entry): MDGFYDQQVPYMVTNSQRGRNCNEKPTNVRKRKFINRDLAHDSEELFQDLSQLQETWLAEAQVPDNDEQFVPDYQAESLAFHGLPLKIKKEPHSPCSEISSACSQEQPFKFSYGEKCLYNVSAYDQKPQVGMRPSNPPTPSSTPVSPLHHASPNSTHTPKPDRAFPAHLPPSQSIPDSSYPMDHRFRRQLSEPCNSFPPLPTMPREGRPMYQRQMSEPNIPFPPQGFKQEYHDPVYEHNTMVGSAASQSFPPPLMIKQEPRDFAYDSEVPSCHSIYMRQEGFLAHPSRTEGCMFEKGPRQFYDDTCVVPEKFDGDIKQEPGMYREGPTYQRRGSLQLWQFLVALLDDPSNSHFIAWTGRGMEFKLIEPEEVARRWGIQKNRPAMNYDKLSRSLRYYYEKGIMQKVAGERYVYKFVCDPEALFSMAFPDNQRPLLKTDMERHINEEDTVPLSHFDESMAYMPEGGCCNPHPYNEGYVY
sequence,measurement,setting,value
CCATAA,binding signal,FLI1,"1.15 fold enrichment (6-mer frequency, TF over GST control)"
same,binding signal,ELK1,"1.15 fold enrichment (6-mer frequency, TF over GST control)"
same,binding signal,GABPA,"1.19 fold enrichment (6-mer frequency, TF over GST control)"
same,binding signal,ERG,"1.17 fold enrichment (6-mer frequency, TF over GST control)"
same,binding signal,ELF1,"1.15 fold enrichment (6-mer frequency, TF over GST control)"
same,binding signal,EHF,"1.05 fold enrichment (6-mer frequency, TF over GST control)"
same,binding signal,SPI1,"1.17 fold enrichment (6-mer frequency, TF over GST control)"
same,binding signal,SPIB,"1.16 fold enrichment (6-mer frequency, TF over GST control)"
same,binding signal,ELK3,"1.22 fold enrichment (6-mer frequency, TF over GST control)"
same,binding signal,FEV,"1.11 fold enrichment (6-mer frequency, TF over GST control)"
same,binding signal,ETV5,"1.12 fold enrichment (6-mer frequency, TF over GST control)"
same,binding signal,HSF1,"1.29 fold enrichment (6-mer frequency, TF over GST control)"
same,binding signal,SPIC,"1.33 fold enrichment (6-mer frequency, TF over GST control)"
same,binding signal,ELF4,"1.19 fold enrichment (6-mer frequency, TF over GST control)"
same,binding signal,ELK4,"1.11 fold enrichment (6-mer frequency, TF over GST control)"
same,binding signal,ETV2,"1.24 fold enrichment (6-mer frequency, TF over GST control)"
same,binding signal,ELF3,"1.07 fold enrichment (6-mer frequency, TF over GST control)"
same,binding signal,CRX,"1.64 fold enrichment (6-mer frequency, TF over GST control)"
same,binding signal,ETV1,"1.23 fold enrichment (6-mer frequency, TF over GST control)"
